Screening data deposited in PubChem BioAssay by several laboratories.
TWEAK-Fn14 inh: TWEAK-Fn14 signaling inhibition | 360,000 tested, 2% active | inhibition, % at 10 µM | TWEAK-stimulated Fn14 reporter cells, luciferase luminescence, 8 h; in the data active = inhibition above about 50%
Shn3 3UTR inh: Schnurri-3 reporter inhibition in Clone20 osteoblasts | Clone20 osteoblast Shn3 3'UTR firefly luciferase, 24 h | inhibition, % at 12.5 µM | 360,000 tested, 0.52% active | AID 588674;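 active = mean inhibition of at least 75% with every replicate also reaching 75%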;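 also: 0% = median of neutral control wells and 100% = pilot-screen positive control compound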
TROY NFkB inh: blocks TROY-dependent signaling in reporter cells | inhibition, % at 10 µM | Q293 LMP1-TROYcd NF-kB luciferase reporter, 4 h | AID 1347056 | 360,000 tested, 0.98% active;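 active = compounds whose plate-normalised and pattern-corrected inhibition of the luciferase reporter signal at the single screening dose is 50% or more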
Peg3 prom inh: reduces Peg3 promoter-driven luciferase expression in HeLa. HeLa PEG-Prom luciferase reporter, luminescence, overnight. inhibition, % at 20 µM. 360,000 tested, 1.7% active. AID 588405;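 active = inhibition of at least 50% at 20 µM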
MITF TRPM1 inh: inhibitors of MITF-driven TRPM1 promoter in melanoma cells | AID 488899 | inhibition, % at 12.5 µM | 330,000 tested, 0.83% active | SK-MEL-5 TRPM1 promoter luciferase, 24 h;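 active = mean inhibition across replicates of 60% or more, whatever share of single replicates reaches that level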
LMP1 NFkB inh: inhibitors of Epstein-Barr LMP1-induced NF-kappaB reporter; LMP1-induced NF-kappaB luciferase reporter cells, luminescence; inhibition, % at 12.5 µM; 350,000 tested, 0.69% active; in the data active = inhibition above about 41%;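 also: 0% = neutral control wells and 100% = reference inhibitor control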
Starred values were filed as active, the others as inactive; x = not tested or not shown. A selection: hits, their analogues and other compounds. The true share with any hit is near 4.1%.

SMILES	TWEAK-Fn14 inh	Shn3 3UTR inh	TROY NFkB inh	Peg3 prom inh	MITF TRPM1 inh	LMP1 NFkB inh
O=C(CN1C(=O)c2ccccc2S1(=O)=O)c1ccccc1Cl	102*	63	85*	41	78*	67*
Cc1ccc(-c2csc3ncnc(NCCN4CCOCC4)c23)cc1	42	17	18	27	15	5
CC(C)(C)C(=O)/C=c1\s/c(=C\c2ccc(-c3ccc([N+](=O)[O-])cc3)o2)c(=O)n1CC(=O)NC(N)=O	9	-2	3	55*	2	5
COc1ccc([N+](=O)[O-])cc1NC(=O)c1ccccc1N(C)S(C)(=O)=O	-7	-44	3	9	-2	6
CC(OC(=O)Cn1ccccc1=O)C(=O)Nc1cc(Cl)cc(Cl)c1 (stereo not drawn)	-11	-1	13	6	x	2
COc1ccc(S(=O)(=O)/N=C2/C=CC(=O)C(C)=C2C)cc1	14	11	15	13	7	-3
CC(=O)Nc1ccc(NC(=O)CN(C)CC(=O)Nc2ccccc2Br)cc1	-1	-7	8	13	16	5
CC(=NNC(=O)CSc1nc2ccccc2o1)c1ccco1	-4	-23	-12	-221	-17	-12
CCCCCc1c2c(cc(O)c1C(=O)O)OC(=O)c1c(cc(OC)cc1C(=O)CCCC)O2	14	-1	62*	22	x	-3
Cc1ccc2[nH]c(=O)c(CN(Cc3ccco3)S(=O)(=O)c3c(C)ccc4nsnc34)cc2c1	23	0	-5	19	13	16
CC(C)N=C(NS(=O)(=O)c1ccccc1)C(Cl)(Cl)Cl	101*	45	77*	38	79*	-2
Cc1nc(Cl)c(C(=O)NCc2ccccc2)c(C)c1Cl	-8	11	11	1	-14	14
NCC(c1ccc(Cl)cc1Cl)c1c[nH]c2ccccc12 (stereo not drawn)	-15	-1	9	96*	17	1
COc1ccc(CNCC(O)COc2ccc(C(C)(C)c3ccccc3)cc2)cc1 (stereo not drawn)	-27	18	6	74*	-12	6
COCCn1c(C)cc(C(=O)COc2nc3ccccc3nc2C)c1C	19	68	-16	7	16	11
CCCCCOc1ccc(NS(C)(=O)=O)cc1	-19	-25	-40	-159	-28	78*
COc1cccc(/C=C/C(=O)OCC(=O)N2CCCC2)c1OC	-3	-42	-17	-48	-2	-5
CCOc1ccccc1CNC(=O)Cn1nc(C)c2c(C)n(-c3ccc(C)cc3)nc2c1=O	58*	28	27	22	49	23
Cc1ccc(-c2nnc(NCc3nc4ccccc4[nH]3)c3ccccc23)cc1S(=O)(=O)N(C)C	55*	34	52*	16	20	18
O=S(=O)(c1ccccc1)N1CCN(C(c2ccccc2)c2ccc(OC(F)(F)F)cc2)CC1 (stereo not drawn)	-16	13	-19	10	9	-7
COC1=CC(=O)C(O)=C(CCCCCCC/C=C/CCCCCCCC2=C(O)C(=O)C=C(OC)C2=O)C1=O	85*	2	61*	18	7	10
Cc1ccccc1N1CCN(S(=O)(=O)c2nnc(NC(=O)c3ccco3)s2)CC1	32	1	21	-2	10	0
O=C1/C(=C/c2cccnc2)SC(=S)N1c1ccc(O)cc1	60*	-1	29	37	9	-1
CCOc1ccc(/C=N/NC(=O)c2ccc(F)cc2)cc1CN1CC2CC(C1)c1cccc(=O)n1C2 (stereo not drawn)	13	-26	-2	-13	-4	-4
Cn1cc(-c2cccc(C(F)(F)F)c2)cc(C#N)c1=O	-2	-8	-3	9	11	11
SMILES	TWEAK-Fn14 inh	Shn3 3UTR inh	TROY NFkB inh	Peg3 prom inh	MITF TRPM1 inh	LMP1 NFkB inh
Cc1cccc2cc3c(N)c(C(=O)Nc4ccc(N5CCOCC5)cc4)sc3nc12	58*	57	51*	56*	3	10
O=C(CSc1nnc(-c2c[nH]c3ccccc23)o1)N1c2ccccc2CCc2ccccc21	63*	29	39	34	16	7
CCN(CC)CCNC(=O)c1ccc(NC(=O)c2cccc(S(=O)(=O)N3CCc4ccccc43)c2)cc1	3	17	-2	77*	58	-17
COc1ccc(CCNC(=O)c2ccc3ccccc3n2)cc1OC	-3	3	-8	2	3	18
O=c1c2cc([N+](=O)[O-])cc([N+](=O)[O-])c2[nH]n1-c1ccccc1	3	-10	4	-21	20	7
C[C@@H]1CN([C@H](C)CO)C(=O)c2cccc(NC(=O)NC3CCCCC3)c2O[C@@H]1CN(C)C(=O)Nc1ccc(C(F)(F)F)cc1	6	-2	11	88*	29	4
COc1ccc(CC(N)c2csc(NC(=O)Nc3ccccc3C(C)C)n2)cc1 (stereo not drawn)	-24	9	-16	100*	x	x
COC(=O)[C@H](C)N(Cc1ccc(Cl)c(Cl)c1)S(=O)(=O)CCN1CCN(c2ccccc2)CC1	43	19	22	21	9	-1
Cc1cccc(C(=O)N(Cc2ccco2)c2c(N)n(Cc3ccccc3)c(=O)[nH]c2=O)c1	5	20	-9	-2	5	68*
COC(=O)C1=C(C)N(Cc2ccccc2)C(=NCCc2cccnc2)N[C@H]1c1ccc(Br)cc1	-15	-85	-4	94*	78*	4
O=C1C=CC(=Nc2cccc3c2C(=O)c2ccccc2-3)O1	-19	-56	-84	-98	25	39
COc1ccc(/C=C/C(=O)c2ccc([N+](=O)[O-])o2)cc1	54*	50	-4	101*	x	-51
COc1ccc(CN2CCOCC2)cc1OC	99*	10	x	13	-13	2
CCO[C@H]1OC(C(N)=O)=C[C@@H](C(C)(C)C)[C@@H]1CCCO	54*	-1	-19	0	6	1
CN(C(=O)COC(=O)C1COc2ccccc2O1)c1c(N)n(Cc2ccccc2)c(=O)[nH]c1=O (stereo not drawn)	0	13	-2	4	0	5
Cc1ccc(NC(=O)C2(C)CCN2C2Cc3ccccc3C2)cc1 (stereo not drawn)	-5	-11	15	10	x	x
COc1ccc(/C=N/Nc2cc(C)nc3c(C)cccc23)cc1	-115	-4	-71	111*	79*	-4
Cc1ccc(S(=O)(=O)N2CC=C(c3c(C)n(C)c4ccccc34)CC2)cc1	43	-4	71*	8	-3	2
